PubChem BioAssay (NCATS)
Several values for one entry are separate records, joined by “and”; a condition that tells them apart may be missing. Equal values may be shown once. Records with an inconclusive call do not appear. Activity calls are given as the source filed them. Calls follow the shape of the full dose curve.

Assay: Primary qHTS to identify inhibitors of SARS-CoV-2 cell entry (AID 1645846); also: nearly all actives have a fitted effect of over 45% in size
Conditions: SARS-CoV-2 pseudovirus cell entry assay, luminescence; activity change, negative = inhibition: at 57.1 µM (top of the series) unless noted; series mostly up to 57.1 µM
Description: Assay Provider: Wei Zheng, Ph.D.
National Center for Advancing Translational Sciences, National Institute of Health, Rockville, MD.
SARS-CoV-2 spike protein, within the viral envelope, mediates viral attachment and infection of host cells. The SARS-CoV-2 spike protein specifically binds to the host receptor ACE2 (Angiotensin-converting enzyme 2). This interaction promotes endocytosis of the viral particle, additional events lead to viral-host cell membrane fusion and release of the viral contents, allowing viral replication.
While SARS-CoV-2 requires BSL-3 facilities for live virus work, pseudotyped partices (PP) that incorporate SARS-CoV-2 spike proteins without replication elements could facilitate studies on viral entry mechanisms in a BSL-2 setting. This PP cell entry assay could also enable screening of small molecule compound libraries in BSL-2 setting to identify inhibitors of SARS-CoV-2 cell entry.
PROTOCOL TABLE (format as described by Inglese J, Shamu CE and Guy RK. 2007)
SEQUENCE No. (e.g., 1, 2, 3, etc.); […] (e.g., Cells, Incubation, Reagent, etc.); VALUE and DESCRIPTION.
1. Cells. Seed 1500 HEK293-ACE2 cells (Expi293F with stable expression of human ACE2) in 2 uL/well media (DMEM, 10% FBS, 1x L-glutamine, 1x Pen/Strep, 1 ug/ml puromycin) in white 1536-well assay plates (Greiner #782073).
2. Incubation. Incubate at 37C with 5% CO2 overnight (~16 h).
3. Compounds. Dispense 23 nL/well compounds in DMSO via pin transfer.
4. Incubation. Incubate for 1 hr at 37C 5% CO2.
5. Reagent. Dispense 2 uL/well of SARS-CoV-2-S pseudotyped particles. [a] PPs are produced with murine leukemia virus pseudotyping. [b] SARS-CoV-2-S is Wuhan-Hu-1 sequence (BEI #NR-52420) with C-terminal 19 amino acid truncation.
6. Centrifuge. […]
7. Incubation. Incubate at for 48 hr at 37C 5% CO2
8. Centrifuge. Remove supernatant with gentle centrifugation using a Blue Washer (BlueCat Bio).
9. Reagent. Dispense 4 uL/well of Bright-Glo Luciferase detection reagent (Promega #E2620).
10. Incubation. Incubate for 5 min at room temperature.
11. Detection. Read luminescence signal (Viewlux plate reader, PerkinElmer). Data was normalized with wells containing SARS-CoV-2-S PP as 100%, and wells containing bald PP (no fusion protein) as 0%.
Potency is read from the fitted curve at half-maximal effect.

SMILES	activity change, negative = inhibition	Potency
COc1c(N2CCNC(C)C2)c(F)cc2c(=O)c(C(=O)O)cn(C3CC3)c12 (stereo not given)	-3.63% and -6.19%	–
COc1ccc2c3n(c(=NC(=O)c4cccnc4)nc2c1OC)CCN3	-3.67% [at 5.25 µM]	–
C=CCc1cccc(/C=N/NC(=O)CN2CCN(Cc3ccccc3)CC2)c1O	–	31.6 µM (active)
Cn1c(Nc2ccc(C(F)(F)F)cc2)nc2cc(Oc3ccnc(-c4ncc(C(F)(F)F)[nH]4)c3)ccc21	-24.1%	–
C/C(=C1\CCOC(=O)S1)N(C=O)Cc1cnc(C)nc1N	–	inactive
CC(C)(C(=O)NCC(F)(F)C(F)(F)F)C(=O)N[C@@H]1C(=O)Nc2ccccc2-c2ccccc21	-16.5%	–
CC(C)C[C@H](NC(=O)CNC(=O)c1cc(Cl)ccc1Cl)B(O)O	-97.2% and -98.8%	–
O=C(Oc1ccc([N+](=O)[O-])cc1)N1CCC(C(O)(c2ccc3c(c2)OCO3)c2ccc3c(c2)OCO3)CC1	-17.3%	–
C/C=C(/C)C(=O)O[C@H]1C(C)=C2[C@H]([C@@H]1OC(=O)CCCCCCC)[C@@](C)(OC(C)=O)C[C@H](OC(=O)CCC)[C@@]1(O)[C@H]2OC(=O)[C@@]1(C)O	–	22.4 µM (active)
Nc1nc(-c2nn(Cc3ccccc3F)c3ncccc23)nc(N)c1N1CCOCC1	–	inactive
O=C(O)CC(O)C(=O)O (stereo not given)	–	inactive
Cc1ccc(C(=O)Nc2ccc(CN3CCN(C)CC3)c(C(F)(F)F)c2)cc1C#Cc1cnc2cccnn12	–	8.91 µM (active)
CC1=C(/C=C/C(C)=C/C=C/C(C)=C/C(=O)O)C(C)(C)CCC1	–	inactive
C[C@]12CC[C@@H]3[C@@H](CCC4=CC(=O)CC[C@@H]43)[C@@H]1CC[C@@H]2OC(=O)CCc1ccccc1	-12.2%	–
COc1cc2c(cc1OC)CN(CCc1ccc(NC(=O)c3cccc4c(=O)c5cccc(OC)c5[nH]c34)cc1)CC2	-26.4%	–
CCCn1c(=O)c2[nH]c(C34CC5CC3C[C@@H](C5)C4)nc2n(CCC)c1=O	-12.4%	–
CC1(C)CCC(c2ccc(Cl)cc2)=C(CN2CCN(c3ccc(C(=O)NS(=O)(=O)c4ccc(N[C@H](CCN5CCOCC5)CSc5ccccc5)c(S(=O)(=O)C(F)(F)F)c4)cc3)CC2)C1	–	inactive
CC(=O)Oc1ccccc1C(=O)O	–	inactive
CC(=O)Oc1cccc(C)c1	0.724%	–
CCOC(=O)C(C)Oc1cccc2c(=O)n(CC(=O)Nc3ccc4c(c3)OCCO4)ccc12 (stereo not given)	-0.424%	–

SMILES	activity change, negative = inhibition	Potency
NCCCC(N)(C(=O)O)C(F)F (stereo not given)	–	inactive
Nc1nc2c(ncn2CCC(CO)CO)c(=O)[nH]1	-17.9%	–
Cn1cncc1[C@@](N)(c1ccc(Cl)cc1)c1ccc2c(c1)c(-c1cccc(Cl)c1)cc(=O)n2C	-13%	–
CC[C@H](Nc1ncnc2nc[nH]c12)c1nc2cccc(F)c2c(=O)n1-c1ccccc1	-11%	–
O=C(NCCCNc1nc(Nc2cccc(NC(=O)N3CCCC3)c2)ncc1I)c1cccs1	–	inactive
CC(C[N+](C)(C)C)OC(N)=O (stereo not given)	-6.96%	inactive
O=C1CCCC2=C1C(c1[nH]ncc1Cl)N=C(Nc1nc3ccccc3o1)N2 (stereo not given)	-4.23%	–
CN1[C@@H]2CC[C@H]1CC(OC(=O)C(O)c1ccccc1)C2 (stereo not given in full)	-6.45%	–
COc1cc(C)c(Sc2cnc(NC(=O)c3ccc(CNC(C)C(C)(C)C)cc3)s2)cc1C(=O)N1CCN(C(C)=O)CC1 (stereo not given)	–	12.6 µM (active)
O=C(NCC1CCOCC1)c1cnc(Nc2ccc(Cl)cc2Cl)nc1C(F)(F)F	-4.18%	–
CC(=O)Nc1ccc([C@H](C)C(=O)Nc2ncc(C(C)C)s2)cc1	–	3.55 µM (active)
CS(=O)(=O)c1ccc(C(=O)Nc2ccc(Cl)c(-c3ccccn3)c2)c(Cl)c1	-12.8% and -5.84%	–
Cc1ccccc1N=Nc1ccc(N=Nc2c(O)ccc3ccccc23)c(C)c1	-23%	–
CCN(CC)c1ccc(C(=C2C=CC(=[N+](CC)CC)C=C2)c2cc(S(=O)(=O)O)ccc2S(=O)(=O)[O-])cc1	–	inactive
CC1(C)Cc2c(-c3ccccc3)c(-c3ccc(Cl)cc3)c(CC(=O)O)n2C1	-28.3%	–
CNC(=O)c1ccc(N2C(=S)N(c3ccc(C#N)c(C(F)(F)F)c3)C(=O)C2(C)C)cc1F	–	22.4 µM (active)
c1ccc2c(CCNc3ccc(Nc4ccncc4)cc3)c[nH]c2c1	–	8.91 µM (active)
CCOC(=O)c1c(C(C#N)=CN)c2ccc(Cl)c(Cl)c2n1C	-10.2%	–
Nc1nc(Nc2ccc(S(N)(=O)=O)cc2)nn1C(=O)c1c(F)cccc1F	–	1 µM (active)
